This note sets out measurements from PubChem BioAssay (NCI).

Compounds without any hit were thinned out: in the full panel of roughly 83,000, 20% have a hit.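 Interpretation: 100, growth as untreated; towards 0, rising growth inhibition; 0, no net growth; 0 to -100, cell death. Compounds scoring below 10 were considered active.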 Unmarked numbers belong to inactive results. The source made the active and inactive calls.

Test systems include SR leukemia; RPMI-8226 leukemia; OVCAR-8 ovarian; OVCAR-5 ovarian; OVCAR-4 ovarian; SK-OV-3 ovarian; IGROV1 ovarian; OVCAR-3 ovarian; HS 578T breast; NCI/ADR-RES ovarian; T-47D breast; BT-549 breast; MDA-MB-435 melanoma; SW-620 colon; MCF7 breast; HCT-116 colon; HCC-2998 colon; KM12 colon; MDA-MB-468 breast.
What all share (test): NCI-60 one-dose screen, 48 h (100 = growth as untreated, 0 = no growth, -100 = all killed)
Holding throughout (settings): 10 µM unless noted

With `O=c1ccc(Cn2c(C(F)(F)F)cc3c(Cl)ncnc32)c[nH]1`, the growth was -53.9% (active) in the assay with SR leukemia; 81.1% in the assay on RPMI-8226 leukemia; 0.681% (active) in the assay with OVCAR-8 ovarian; 126% in the assay with OVCAR-5 ovarian; -2.63% (active) in the assay with OVCAR-4 ovarian; 119% with SK-OV-3 ovarian. For the same molecule, the growth with IGROV1 ovarian is -67.4% (active); in the assay on OVCAR-3 ovarian, -20% (active); in the assay with HS 578T breast, -14.4% (active); in the assay with NCI/ADR-RES ovarian, 61.3%; in the assay on T-47D breast, 75.7%; with BT-549 breast, 4.61% (active). Moreover, the growth in the assay with MDA-MB-435 melanoma is 25.5%; in the assay on SW-620 colon, 32.5%; in the assay with MCF7 breast, 82.4%; in the assay with HCT-116 colon it was 19.5%; in the assay with HCC-2998 colon, 40.4%; in the assay with KM12 colon, 105%. The growth in the assay with MDA-MB-468 breast was 37.2%.
Turning to `COc1ccc(C2=NN(C(=O)[C@H]3[C@@H](c4ccco4)c4sc(=O)[nH]c4S[C@@H]3C)C(c3ccc4ccccc4c3)C2)cc1` (some centres not stated), the growth was 24.8% with SR leukemia; 8.59% (active) with RPMI-8226 leukemia; 28% in the assay on OVCAR-8 ovarian; 42.9% in the assay with OVCAR-5 ovarian; 49.2% in the assay with OVCAR-4 ovarian; 84.6% in the assay on SK-OV-3 ovarian. For the same molecule, the growth with IGROV1 ovarian is 45.6%; with OVCAR-3 ovarian it was 31%; with HS 578T breast, 29.6%; in the assay with NCI/ADR-RES ovarian, 26.7%; with T-47D breast it was 9.22% (active); in the assay with BT-549 breast, 76.2%. Moreover, the growth with MDA-MB-435 melanoma is 41.8%; with SW-620 colon, 24.9%; in the assay with MCF7 breast, 13.1%; with HCT-116 colon it was 16.1%; in the assay on HCC-2998 colon, 27.3%; with KM12 colon, 33.9%. Besides, in the assay with MDA-MB-468 breast, the growth is -14.6% (active).
On to `CCCCCCCCc1ccc(C(=O)Nc2cccc(O)c2)cc1`, for which the growth is 29.8% in the assay on SR leukemia; 35% with RPMI-8226 leukemia; 83% in the assay with OVCAR-8 ovarian; 100% in the assay with OVCAR-5 ovarian; 78.8% with OVCAR-4 ovarian; 109% with SK-OV-3 ovarian. For the same molecule, the growth in the assay on IGROV1 ovarian was 85.6%; in the assay on OVCAR-3 ovarian, 91.2%; in the assay with HS 578T breast it was 81.4%; in the assay with NCI/ADR-RES ovarian it was 59%; with T-47D breast, 67.7%; in the assay on BT-549 breast, 51.2%. Moreover, the growth in the assay with MDA-MB-435 melanoma was 50.5%; in the assay with SW-620 colon it was 93.5%; in the assay with MCF7 breast, 60.3%; in the assay with HCT-116 colon, 65%; in the assay on HCC-2998 colon, 109%; with KM12 colon, 54.3%. Moreover, the growth in the assay with MDA-MB-468 breast was 90.9%.
As to `N#CC1=C(c2cccs2)Nc2c(c(-c3ccccc3)nn2-c2ccccc2)C12C(=O)Nc1ccccc12` (configuration not stated), the growth is 1.46% (active) in the assay with SR leukemia; 34.5% in the assay with RPMI-8226 leukemia; 24.2% with OVCAR-8 ovarian; 57.7% in the assay with OVCAR-5 ovarian; 29.2% with OVCAR-4 ovarian; 28.4% with SK-OV-3 ovarian. Moreover, the growth with IGROV1 ovarian was 50.7%; with OVCAR-3 ovarian it was 12.7%; with HS 578T breast it was 4.59% (active); with NCI/ADR-RES ovarian, 61.6%; with T-47D breast, 17.3%; with BT-549 breast it was -41.8% (active). For the same molecule, the growth with MDA-MB-435 melanoma was 28.3%; in the assay with SW-620 colon, 8.74% (active); with MCF7 breast it was 31.4%; in the assay with HCT-116 colon it was 5.53% (active); in the assay with HCC-2998 colon, 38.1%; in the assay with KM12 colon, 9.03% (active). For the same molecule, in the assay with MDA-MB-468 breast, the growth was -9.71% (active).
On to `CCCCCCCCc1ccc(C(=O)Nc2ccc(C)cc2C(=O)O)cc1`, for which the growth is 90% with SR leukemia; 63.5% with RPMI-8226 leukemia; 94.1% in the assay on OVCAR-8 ovarian; 109% with OVCAR-5 ovarian; 99.8% in the assay on OVCAR-4 ovarian; 100% with SK-OV-3 ovarian. Also, the growth is 83.9% with IGROV1 ovarian; 94% with OVCAR-3 ovarian; 105% in the assay with HS 578T breast; 94.1% with NCI/ADR-RES ovarian; 94% in the assay on T-47D breast; 104% in the assay on BT-549 breast. Besides, the growth with MDA-MB-435 melanoma was 104%; in the assay on SW-620 colon, 103%; in the assay with MCF7 breast, 85.2%; in the assay with HCT-116 colon, 75.5%; in the assay on HCC-2998 colon, 106%; in the assay on KM12 colon it was 50.3%. The growth with MDA-MB-468 breast is 70.5%.
Take `COC(=O)c1c(C(=O)OC)c2c3ccccc3c3ccccc3n2c1C(=O)C(F)(F)F`: the growth in the assay on SR leukemia was 81.8%; in the assay with RPMI-8226 leukemia, 97.6%; with OVCAR-8 ovarian it was 99.6%; in the assay on OVCAR-5 ovarian, 99.2%; with OVCAR-4 ovarian, 94.7%; in the assay with SK-OV-3 ovarian, 107%. Further, the growth in the assay on IGROV1 ovarian is 82.9%; in the assay with OVCAR-3 ovarian, 112%; in the assay with HS 578T breast it was 99.2%; in the assay with NCI/ADR-RES ovarian, 93.7%; with T-47D breast it was 101%; in the assay on BT-549 breast, 106%. Further, the growth was 102% with MDA-MB-435 melanoma; 97.1% in the assay on SW-620 colon; 91.6% in the assay on MCF7 breast; 98.7% with HCT-116 colon; 122% in the assay on HCC-2998 colon; 106% in the assay on KM12 colon. Also, the growth in the assay with MDA-MB-468 breast is 92%.
Regarding `O=C(/C=C1\C(=O)N(Cc2ccccc2)c2ccccc21)c1cc2ccccc2oc1=O`, the growth in the assay with SR leukemia is 22.5%; with RPMI-8226 leukemia, 98.8%; in the assay with OVCAR-8 ovarian it was 98%; with OVCAR-5 ovarian, 116%; in the assay on OVCAR-4 ovarian, 84.5%; in the assay on SK-OV-3 ovarian, 109%. Moreover, the growth is 67.4% in the assay with IGROV1 ovarian; 38.6% in the assay on OVCAR-3 ovarian; 89.3% with HS 578T breast; 91.3% in the assay with NCI/ADR-RES ovarian; 40.3% with T-47D breast; 97.1% in the assay with BT-549 breast. For the same molecule, the growth with MDA-MB-435 melanoma is 107%; with SW-620 colon, 24.2%; in the assay on MCF7 breast, 29.8%; in the assay on HCT-116 colon it was 82.9%; in the assay with HCC-2998 colon, 113%; with KM12 colon, 91.2%. The growth with MDA-MB-468 breast is 29.6%.
For the molecule `Cc1cc(=O)oc2cc(OCC(O)CNN3C(=O)c4cccc5c(N6CCN(C)CC6)ccc(c45)C3=O)ccc12` (configuration not stated), the growth is 81.1% in the assay on SR leukemia; 97.4% with RPMI-8226 leukemia; 91.4% in the assay with OVCAR-8 ovarian; 112% with OVCAR-5 ovarian; 99.1% in the assay with OVCAR-4 ovarian; 116% in the assay with SK-OV-3 ovarian. Moreover, the growth was 109% in the assay with IGROV1 ovarian; 103% with OVCAR-3 ovarian; 87.4% in the assay on HS 578T breast; 89.4% with NCI/ADR-RES ovarian; 109% with T-47D breast; 113% with BT-549 breast. Besides, the growth with MDA-MB-435 melanoma is 56.9%; with SW-620 colon it was 84.3%; in the assay with MCF7 breast, 88.6%; with HCT-116 colon, 93.5%; with HCC-2998 colon, 101%; in the assay with KM12 colon, 90.8%. In the assay on MDA-MB-468 breast, the growth is 108%.
